Rows were chosen to be rich in hits. Some 0.52% of all compounds tested hit in one or more screens of this group.
Vif-A3G inh – inhibitors of Vif-APOBEC3G interaction; Q9HC16; HeLa A3G-eYFP + Vif (tagged APOBEC3G with the HIV-1 protein that degrades it), YFP fluorescence, overnight; Potency, µM (doses to about 46.1 µM), actives largely listed as inhibitors; 410,000 compounds, 0.076% hits; AID 602310; further: nearly all actives have a fitted effect of over 60% in size
Target sequence (Q9HC16 whole entry, looked up): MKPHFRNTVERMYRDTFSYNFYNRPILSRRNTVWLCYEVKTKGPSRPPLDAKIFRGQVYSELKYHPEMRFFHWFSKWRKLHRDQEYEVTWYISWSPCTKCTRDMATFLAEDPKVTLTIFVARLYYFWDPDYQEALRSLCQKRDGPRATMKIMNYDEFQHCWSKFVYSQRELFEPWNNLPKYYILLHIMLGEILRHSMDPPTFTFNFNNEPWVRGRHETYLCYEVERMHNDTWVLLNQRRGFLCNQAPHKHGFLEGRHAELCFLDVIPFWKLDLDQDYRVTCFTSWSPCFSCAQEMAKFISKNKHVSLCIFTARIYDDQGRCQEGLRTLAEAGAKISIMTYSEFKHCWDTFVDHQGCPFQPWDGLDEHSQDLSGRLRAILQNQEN
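HeLa cells stably expressing Vif and C-terminally eYFP-tagged A3G, seeded overnight at 37 deg C, then exposed to compound by pintool overnight at 37 deg C. Rise in yellow fluorescence (Ex 488/Em 500-530, Acumen) marks blocked Vif-driven A3G degradation.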
TRPML1 ag – agonists of human TRPML1 channel | Q9GZU1 | TRPML1-expressing cells, Ca2+ dye fluorescence, FDSS | activation, % (concentration not given with the values) | 410,000 compounds, 0.12% hits; in the data active means activation above about 50%; inconclusive means mostly about 30% to 49%
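Agonist activity was taken from a 110 s kinetic Ca2+ dye read on the FDSS after pinning compounds onto TRPML1-DL cells. The cells were seeded at 1,500/well with Tet inducer, incubated about 16 h, then dye-loaded at room temperature.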
Vif-APOBEC3F blk – inhibitors of Vif-A3F interaction; HeLa A3F-eYFP + Vif (tagged APOBEC3F with the HIV-1 protein that degrades it), YFP fluorescence increase; Potency, µM (titrated, usually from 46.1 µM); AID 602313; 390,000 compounds, 0.2% hits; further: nearly all actives have a fitted effect of over 65% in size
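Fluorescence increase (Ex 488/Em 500-530) after overnight compound treatment at 37 deg C flags inhibition of Vif-driven A3F-eYFP loss in stable HeLa A3F-eYFP/Vif cells seeded overnight beforehand.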
PINK1 expr mod – PINK1 expression modulation; 410,000 compounds, 0.2% hits; PINK1 immunofluorescence, high-content cytometry, 24 h; AID 624263; Potency, µM (highest dose often 76.6 µM), most hits filed as activators; active means well fitted activation curve with a large enough effect; inconclusive means small, poorly fitted or top-dose-only effect; cell line not stated here; further: nearly all actives have a fitted effect of over 65% in size
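Decision-based qHTS: stable cells, 24 h exposure to five compound concentrations, CCCP as control. Fixed cells stained for PINK1 plus nuclear, mitochondrial and cell markers, cytometer read.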
TRPML1 blocker – human mucolipin-1 channel inhibition; Q9GZU1; activity change, negative = inhibition, % (concentration not given with the values); AID 624415; TRPML1-inducible cells, Ca2+ dye fluorescence, FDSS; active compounds read low; inhibition of EC80 agonist-evoked calcium signal; 390,000 compounds, 0.02% hits; in the data active means activity change below about -50%; inconclusive means between about -30% and that limit;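 further: stimulus is agonist 54-4 at its EC80 concentration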
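TRPML1-DL cells, Tet-induced overnight (~16 h, 37 °C) at 1,500 cells/well, were loaded with Ca8 no-wash dye plus quencher for 45-90 min at room temperature. Compounds were pinned during FDSS kinetic reading; agonist 54-4 at EC80 (4 uM final) then added.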
Numbers stand for hits; 0 = inactive; ? = inconclusive; - = not tested or not shown. Unless noted, the call rests on the fitted dose curve; in most records, active means well fitted curve in the direction sought with a large enough effect; inconclusive means small, poorly fitted or top-dose-only effect, or another doubt; inactive means no such curve, though single readings can be large; an effect the other way counts as inactive or inconclusive.

SMILES | Vif-A3G inh | TRPML1 ag | Vif-APOBEC3F blk | PINK1 expr mod | TRPML1 blocker
Cc1ccc(C=C(C#N)C(=O)c2ccccc2)cc1 | 0 | 0 | - | 0 | -
CN(C)c1ccc(/C=C/c2nc3ccccc3c(=O)n2CCO)cc1 | 11µM | 0 | 13µM | 0 | 0
CCCN1CCc2c(sc(NC(=O)c3ccc(S(=O)(=O)N4CCN(C(=O)OCC)CC4)cc3)c2C(N)=O)C1 | ? | 0 | 10µM | 0 | 0
COc1cc(C(=O)OCC(=O)Nc2ccc(N3CCOCC3)cc2)ccc1OCC(C)C | 7.9µM | 0 | ? | 0 | 0
CC1=CC(C)(C)N(C(=O)CN2C(=O)c3ccccc3C2=O)c2ccccc21 | 0 | 96 | 0 | 0 | 0
CC(=O)Cc1nsc(NC(=O)c2ccc(-c3cc(C(F)(F)F)ccc3Cl)o2)n1 | 0 | 0 | 0 | 5µM | 0
COc1ccc(C(=O)c2sc3nc(C)cc(-c4cccs4)c3c2N)cc1 | 13µM | ? | 22µM | 0 | 0
N#C/C(=C\c1ccc(N2CCOCC2)o1)c1nc2ccccc2[nH]1 | 0 | 60 | ? | 14µM | 0
CCN1CCN(C(c2cccc(Cl)c2)c2c(O)cc(C)n(CCOC)c2=O)CC1 (centres undefined) | 0 | 0 | 0 | 0 | 0
C(=C\c1ccnc2ccccc12)/c1ccnc2ccccc12 | 0 | 0 | - | - | -
C(=C\c1ccnc2ccccc12)/c1cccnc1 | 0 | 0 | - | 0 | -
CCN(CC)c1ccc(/C=C(\C#N)C(=O)c2ccc(Br)cc2)cc1 | 0 | 79 | ? | ? | 0
O=[N+]([O-])c1ccccc1S(=O)(=O)Nc1cccc(-c2ccc(N3CCOCC3)nn2)c1 | 0 | 0 | 0 | 0 | 0
COCCN1C=C(C(=O)OC)C(c2ccc3c(c2)OCO3)C(C(=O)OC)=C1 | 0 | 0 | 0 | - | 0
CCCN1CCc2c(sc(NC(=O)c3ccc(S(=O)(=O)N(C)c4ccccc4)cc3)c2C(N)=O)C1 | ? | 0 | 6.3µM | 0 | 0
Cc1cc(-c2cccs2)c2c(N)c(C(=O)c3ccc4c(c3)OCO4)sc2n1 | 0 | 0 | 0 | ? | 0
COc1ccc2c(C)cc(SCC#N)nc2c1 | ? | 0 | 22µM | 0 | 0
O=c1c2ccccc2nc(/C=C/c2ccccc2)n1CCCO | 0 | 0 | 0 | 0 | 0
Cc1cccc(NC(=O)C2CCN(S(=O)(=O)c3ccc(F)cc3)CC2)c1C | 0 | 0 | 0 | 0 | 0
CCCCCCCn1c2c(c(=N)c3ccccc31)CCC2 | 0 | 0 | 0 | 20µM | 0
O=C(NCc1ccccc1Cl)c1nnc(CS(=O)(=O)c2ccccc2)o1 | 0 | 0 | 0 | 0 | 0
CC(C)NC(=O)c1sc2nc(-c3cccs3)cc(-c3cccs3)c2c1N | 0 | 0 | ? | 0 | 0
COc1ccc(N2CC(C(=O)N(C)CC(=O)Nc3ccc(Cl)c(C(F)(F)F)c3)CC2=O)c(OC)c1 (centres undefined) | 0 | 0 | 0 | 0 | 0
